High-throughput results (PubChem)
Most compounds without a hit are left out; they make up all but 0.49% or so of the library.
TCR act – activates T cell receptor signaling. primary human leukocytes, anti-CD3, IL-2 HTRF, 48 h. 330,000 tested, under 10 active. Potency, µM (highest dose often 9.22 µM), for inactives: top-dose activation of IL-2 secretion, usual class: activators. AID 504894; also: % of control where 0% means no effect
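Compounds are tested in HTS on primary human leukocytes co-incubated with a-CD3 beads for 48 hr. IL-2 output is measured by time-resolved FRET.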
Tb PFK block – blocks T. brucei phosphofructokinase | O15648 | T. brucei PFK, ADP-Glo luminescence | Potency, µM (highest dose often 57.5 µM), for the others: at the highest dose activity, negative = inhibition, hits mostly inhibitors | 0.17% of 330,000 active;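 also: potency is read from the fitted curve at half-maximal effect; 0% = uninhibited 1x PFK enzyme wells and -100% = no-enzyme wells; nearly all actives have a fitted effect of over 60% in size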
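In TEA buffer at pH 8.0 with 5 mM MgCl2, enzyme (1.25 nM) converted F6P (0.5 mM) and ATP (0.1 mM) for 45 min at room temperature. ADP product was read by luciferase luminescence.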
ASM inhibitor – human S-ASM enzyme inhibition. placental ASM, HMU-PC fluorogenic substrate, 60 min. Potency, µM (series often up to 57.5 µM), without a hit: at the top dose activity change, negative = inhibition, usual class: inhibitors. 0.006% of 340,000 active. AID 504937; also: potency is read from the fitted curve at half-maximal effect
Target sequence (P17405 47-631 limits assumed): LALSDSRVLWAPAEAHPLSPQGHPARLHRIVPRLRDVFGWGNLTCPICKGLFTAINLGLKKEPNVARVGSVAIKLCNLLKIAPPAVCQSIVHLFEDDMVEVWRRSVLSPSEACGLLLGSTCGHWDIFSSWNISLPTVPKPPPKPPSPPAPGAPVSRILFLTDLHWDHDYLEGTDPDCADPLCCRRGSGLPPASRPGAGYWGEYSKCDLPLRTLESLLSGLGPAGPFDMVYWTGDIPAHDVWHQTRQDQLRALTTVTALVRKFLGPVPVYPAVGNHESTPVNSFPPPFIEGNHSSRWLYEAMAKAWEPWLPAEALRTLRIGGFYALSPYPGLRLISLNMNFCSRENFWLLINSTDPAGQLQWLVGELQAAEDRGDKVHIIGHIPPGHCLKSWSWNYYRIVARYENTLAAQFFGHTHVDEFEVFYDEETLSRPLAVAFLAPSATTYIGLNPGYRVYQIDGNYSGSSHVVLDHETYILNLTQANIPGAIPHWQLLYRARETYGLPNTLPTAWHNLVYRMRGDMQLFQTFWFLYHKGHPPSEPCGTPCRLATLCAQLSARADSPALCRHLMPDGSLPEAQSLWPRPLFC
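HMU-PC0 cleavage (9 uM final) by human placental ASM, 60 min at 37 °C following 10 min compound exposure at RT; stopped at pH 10, fluorescence Ex 386/Em 447 nm.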
BCR signal inh – chronic active BCR signaling inhibition; 0.05% of 340,000 active; ABC-DLBCL IkBa-CBG/CBR reporter, luminescence ratio, 4 h; Potency, µM (titrated, usually from 46.1 µM), without a hit: at the highest dose activity change, negative = inhibition, usual class: inhibitors; AID 493014; active = well fitted inhibition curve with a large enough effect in the signal ratio, with a control signal flat, not every such curve was filed as active; inconclusive = small, poorly fitted or top-dose-only effect, or effect the other way, or a change in a side signal; the % refers to the signal ratio;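 also: potency is read from the fitted curve at half-maximal effect; plate controls were basal doxycycline-induced cells for no effect and cells given 10 µM MG132 for full effect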
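Concentration-response series (up to 46 uM) were applied to TMD8 dual-reporter cells for 4 h at 37C with doxycycline. Green/red ratio, after filter-overlap correction, defined %Activity; red signal alone was normalised to basal cells and zero luminescence.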
CCT chaperon mod – modulators of cytosolic chaperonin (CCT/TRiC) activity | purified chaperonin ATPase assay, HTRF ADP detection, 30 min | activity change, % (concentration not given with the values), hits read low | 0.3% of 360,000 active; in the data active = activity change below about -30%; also: % is scaled to controls: 0 for no effect and ±100 for the full control effect
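ATPase activity: ADP formed was measured by HTRF Transcreener (665/615 nm ratio) after 30 min at 37 deg C with 10 uM ATP. Compounds screened at one 76 uM concentration against 40 or 20 nM TRiC in Tris pH 7.4/KCl/MgCl2/DTT buffer.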
* marks the source's active call; other numbers are inactive results; i = inactive; u = inconclusive; x = not tested or not shown; [ ] = remark or other dose. Unless noted, calls follow the shape of the dose curve; as a rule, active = well fitted curve in the direction sought with a large enough effect; inconclusive = small, poorly fitted or top-dose-only effect, or another doubt; inactive = no such curve, though single readings can be large; an effect the other way counts as inactive or inconclusive.

SMILES	TCR act	Tb PFK block	ASM inhibitor	BCR signal inh	CCT chaperon mod
Cc1cc(C(=O)OCC(=O)Nc2cc(C)on2)c2ccccc2n1	-2.0%	0.3%	1.9%	u	-35.1*
CCc1ccc(NC(=O)C2CCCN(S(=O)(=O)c3cnc[nH]3)C2)cc1 (stereo unspecified)	-4.4%	0.5%	8.4%	u	-74.3*
COc1ccc(C)cc1-n1cnc2sc(C)c(C)c2c1=O	x	x	x	x	-0.7
O=C(CCc1ccccc1)Nc1ccc(Cl)cn1	4.8%	-2.8%	-1.8%	u	-52.6*
COc1ccc(CNC(=O)CNC(=O)c2ccc(Br)o2)cc1OC	0.8%	-3.5%	3.7%	-3.0%	-106.7*
Nc1ccc(-c2nc3cc(N)ccc3s2)cc1	2.8%	-0.4%	277.1%	u	-41.5*
CCC1(C)NC(C(=O)O)Cc2c1[nH]c1ccccc21 (stereo unspecified)	x	1.4%	1.0%	0.8%	-39.5*
CCn1cc(C(=O)N2CCCc3ccccc32)c2cc(OC)c(OC)cc2c1=O	3.0%	-0.5%	2.9%	9.6%	-30.2*
CC(C)(C)c1n[nH]c(=S)n(/N=C/c2cccs2)c1=O	2.8%[46.1 µM]	0.1%	-0.5%	16.1%	-35.4*
CCOc1ccc(NC(=O)CCC(=O)NNC(=O)COc2ccc(C)cc2)cc1	1.0%	0.3%	-0.7%	3.7%	0.9
CCOC(=O)CCc1c(C)c2c(C)nn(-c3ccccc3)c2[nH]c1=O	-3.7%[46.1 µM]	5.3%	3.3%	0.0%	-33.8*
Cc1ccc2nc(-c3ccc(N)cc3)sc2c1	-2.4%	-10.2%	i	u	-0.3
COc1ccccc1CC(=O)N1CCN(c2cccc(C(F)(F)F)c2)CC1	10.4%	-8.1%	-3.8%	5.6%	-34.1*
Cc1cc2c(c(=O)n1Cc1ccccc1)C1O[C@](CCCCN3C(=O)c4ccccc4C3=O)(Cc3cc(C#N)ccc31)O2	x	1.6%[11.5 µM]	x	27.9%[9.22 µM]	x
CCOC(=O)CCc1c(C)nc2c(c(C)nn2-c2ccccc2)c1C	1.8%	-0.1%	-5.8%	5.6%	-1.0
N#Cc1ccc2c(c1)C[C@]1(CCCCN3C(=O)c4ccccc4C3=O)Oc3c(c(=O)oc4ccccc34)C2O1	x	-2.1%[11.5 µM]	x	u	x
Cc1ccc(CCNC(=O)c2c[nH]c3ccc(S(=O)(=O)Nc4cccc(C(F)(F)F)c4)cc3c2=O)cc1	x	x	x	12.5%	x
CCn1c(C)cc2c(c1=O)C(c1ccncc1)C(C#N)=C(N)O2 (stereo unspecified)	1.6%	-1.0%	-0.1%	-2.6%	1.1
NC(=O)c1cc2ccccc2o/c1=N\NC(=O)c1ccncc1	0.0%	0.7%	0.1%	2.5%	-0.9
COc1ccc(C2=Nn3c(nnc3-c3ccc(OC)cc3)SC2)cc1	3.8%	-5.7%	-18.7%	6.51µM*	-2.3
S=c1[nH]nc(-c2ccccn2)n1/N=C/c1cccs1	6.1%[46.1 µM]	0.8%	4.9%	5.5%	-32.2*
O=C(Nc1ccc2c(c1)OCCO2)c1oc2ccccc2c1NC(=O)C1CC1	5.8%	-1.4%	-8.4%	u	-45.3*
COC(=O)C1CCN(C(c2ccccc2)c2sc3nc(-c4ccco4)nn3c2O)CC1 (stereo unspecified)	x	x	x	2.2%	x
COc1ccc(NC(=O)CSC2=Nc3ccccc3C3=NC(CCC(=O)NCc4cccs4)C(=O)N23)cc1 (stereo unspecified)	x	x	x	-4.3%	x
COCCN(Cc1cc2cc(C)cc(C)c2nc1Cl)C(=O)Nc1ccccc1	4.7%	0.8%	-12.8%	16.4µM*	-3.7
SMILES	TCR act	Tb PFK block	ASM inhibitor	BCR signal inh	CCT chaperon mod
COc1ccc(OCC(=O)Nc2nccs2)cc1	4.4%	-14.4%	-1.4%	u	-1.0
CCOc1ccc(NC(=O)CCC(=O)NNC(=O)COc2ccc(C)cc2Br)cc1	-3.4%	0.3%	1.9%	1.8%	-36.4*
COc1ccc(S(=O)(=O)NCC(c2cccs2)S(=O)(=O)c2ccccc2)cc1OC (stereo unspecified)	x	x	x	-17.9%	x
Cn1cc(C[C@H](C(=O)O)N2C(=O)c3ccc(C(=O)O)cc3C2=O)c2ccccc21	x	-3.4%	x	-22.5%	x
O=C(Nc1ccccc1)c1cccnc1NCCc1ccccc1	-1.0%	18.1%	4.1%	-5.2%	-91.1*
COCCCn1c(SCC(=O)Nc2ccc(F)cc2)nc2c(sc3ccccc32)c1=O	x	x	x	2.1%	x
COc1ccc(-c2noc(CCC(=O)N3CCN(c4ccccc4OC)CC3)n2)cc1	2.9%[46.1 µM]	5.0%	-6.5%	-5.9%	-39.4*
Cc1cc(SCC(=O)c2ccc(O)c(O)c2)nc2ccccc12	-1.3%	0.5%	-7.0%	u	-0.8
COc1ccc(C(=O)c2ncc(C(F)(F)F)cc2Cl)cc1	-5.4%	1.0%	0.0%	0.0%	-146.5*
COCCCn1c(SCc2ccccc2F)nc2c(sc3ccccc32)c1=O	x	x	x	10.9%	x
Cc1ccc(OCCCc2c(C)n[nH]c2C)cc1	7.3%	13.3%	4.9%	u	-60.3*
CCCc1cnc2c(c1SCC(=O)N(C)c1ccccc1)c(=O)n(C)c(=O)n2C	x	x	x	8.6%	x
COc1cc2c(cc1OC)[C@@H]1O[C@](c3ccsc3)(C2)Oc2cc(C)n(-c3ccccc3)c(=O)c21	x	0.3%[11.5 µM]	x	-2.4%[9.22 µM]	x
CC1(C)CC(=O)C2=C(C1)N1C(=C(C#N)C2c2ccc(Cl)cc2)N=C(N)c2ccccc21 (stereo unspecified)	-2.7%	-1.0%	-16.5%	u	-36.3*
COc1ccc(C2=CC(=O)C[C@H](c3ccc(OC)cc3)C2)cc1	-1.1%	25.4%	-12.7%	9.5%	-1.1
O=C(C1CCC(CNc2nc(=S)[nH]c3ccccc23)CC1)N1CCN(c2ccc(F)cc2)CC1 (stereo unspecified)	-0.7%	-5.6%	-0.5%	-3.5%	-36.0*
CN(C(=O)CSc1nc(N)nn1-c1ccccc1)c1ccccc1	-18.8%	-2.0%	-0.2%	4.0%	-69.5*
Cc1ccc(NC(=O)CNc2cccc(C)c2C)c(C)c1	-4.9%	-3.2%	-0.7%	-20.9%	-0.4
CCCc1ccc(OC(=O)c2sc3ncn(Cc4cccc(F)c4)c(=O)c3c2C)cc1	x	x	x	-1.0%	x
COc1ccc(CCNC(=O)CCCn2c(=O)c3cccn3c3cccnc32)c(OC)c1OC	-3.7%	-8.3%	2.9%	-10.4%	-3.0
O=C(CC(c1ccco1)C1CCCCC1=O)c1ccco1 (stereo unspecified)	-3.6%	-2.1%	-2.3%	-1.4%	-37.9*
COc1ccc(-c2nnc3n2N=C(C)CS3)cc1	-1.1%	2.8%	2.7%	5.3%	2.3
COc1cc(/C=C2\SC(c3ccccc3)=NC2=O)cc(Cl)c1O	2.1%	-14.9%	-11.7%	-4.5%	-42.8*
